The supplement of paper PMC6555819

Tested on: VDR:RXRa (NR concentration 270 nM, RXRa partner concentration 90 nM)
Test: PBM binding z-score (relative to random genomic background probes); higher = stronger binding; sequences stand for … in GC…GCGATTGACAGCGTAGAATGAAGG
Procedure: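 Protein-binding microarray (Agilent 4x180K custom design, double-stranded 60-nt probes: 5' GC cap, 34-nt variable region, 24-nt constant primer region; full probe sequence given). Purified or IVT nuclear receptor:RXRα heterodimers (3:1 NR:RXRα, mostly 270:90 nM) or homodimers were incubated for 1 h in PBS with 2% milk and no ligand, then detected with Alexa488 antibodies. Fluorescence from o1-orientation probes (~5 replicates averaged) was converted to z-scores against 500 random hg19 background probes. Variable regions are seed direct-repeat (DR0–DR5) sites, all their single-nucleotide variants and half-site ablations.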

Row | Sequence | PBM binding z-score
1 | TGAATGAGGTTAAAGAACAGGGAACGTGGCGTCG | 1.12
2 | TCTATTAGTTGATTAGGCCAACCGAAACAGCGGA | 0.618
3 | CGTCCAAGGTCGTAGGAGGTCAGTGAAGACAGAT | 5.47
4 | CCTACTGGGCCATCGGGTCATTGATATCAACGTT | 2.27
5 | CCTACTGGGCCAACAGGTCATTGATATCAACGTT | 1.93
6 | GATACAGGGTCAAGGCCAGCGTACGCGTATTGAT | 3.89
7 | TCTTGGAGATCAAGCAGGTTAAGAAAGCCTGAGT | 1.04
8 | CAAAGTAGGTCACAGAGGTCAAAGTCCGTGCGTA | 7.99
9 | TGATATAGGTAAAGGTGAAAGTCGAACGATATGA | 0.866
10 | CGTCAAAGTTGAAGGTAACGTAACAGAAAGCAGC | -0.0741
11 | CAAATTAGGTCAAGGTCAAAGTCGGTTTGTGCCA | 5.33
12 | CCTAGCAGGCCAATCTGGGTCATTCAAGGCTTGA | 1.06
13 | GGTACGAGGGCAAGTTGATAGCAGAGTTTGATGG | 1.11
14 | TCTTGTGGATCAGCAGGTTAAGAAAGCTGGCCAA | 0.405
15 | AGAACGAGGGCATTGAGTTGATAGCACGGGTGGC | 5.24
16 | TTACCAAGGTGAAGGTCGTAGATCCCTCTGTAGA | 0.681
17 | ATCGAAAGGTCGAGGTGAGTTTAGAGAAAGGGAA | 4.92
18 | GGAACGAGGGCATTCGAGTTGGTAGCATGGCGAT | 2.35
19 | CCCATTAGTTGACCATAAGGGCAACCGAAGCTCG | 0.855
20 | ATCTCTAGGTAACAAGTTAAGTGAAAGAGAGGAC | 0.232

Row | Sequence | PBM binding z-score
21 | ATCTCTATGTAACAAGTTCAGTGAAAGAGAGGAC | 1.26
22 | CGTCAAAGATCAACTAAGGTAACGTAAAGCACGC | 0.78
23 | TCTATTAGTTGAAGGCCAACCGACGAGTCCGTTT | 1.02
24 | CCGACTGGGGCAAGGTTACCCTAACGCACAGCCA | 0.016
25 | TCTAGCAGGCCAGAGGGTCATTCAAGAGGTACGG | 2.25
26 | TAGCCTAGGTCAGATCGGGCAAGTATACGCTATA | 0.761
27 | ATATGTAGGTTACATCCGGGTCATTCGGGCTATG | 3.9
28 | AGAATGAGGTTATTAAGATCAGGGATTTGCGGTC | 2.6
29 | TTACCAAGGTGAAGGTCGGTGATCCCTCTGTAGA | 0.428
30 | GGATCGAGGGCAAGTTGATAGCAGAGTTTGATGG | 0.959
31 | ATCGAAAGGTGGAAGGTGAGTATACCCACCCGAA | 0.0525
32 | CGTCCAAGGTCAGCCGGTCAGTGAAAGCGACGTG | 3.32
33 | TCTATTAGTAGATTAGGGCAACCGAAACAGCGGA | 0.247
34 | GCTGATAGGTCAGGTTGGTCAGCTAACGGGTACG | 1.58
35 | CAAACTAGGTCACAGGAAGGTCAAAGTCCGCATG | 5.74
36 | ACAGACAGGTCAGTGAAGGTAACTCAGCTGGACG | 1.41
37 | CCGACTGAGGCAAAGGTTACCATACTCAGTACGA | 1.07
38 | CGAACTAGGTCAGAACAGGACAGAGAAGGATGAT | 0.496
39 | AATGCAGGGTCACTAGGCCAGAGTAGGTACGAAT | 4.04
40 | AATACAGGGTCACTAGGCGAGAGTAGGTACGAAT | 4.12
